Results taken from ChEMBL document CHEMBL1961873, “Compounds: GSK PKIS; Assays: Nanosyn kinase panel” (2012).

What was measured:
[1] = target: Serine/threonine-protein kinase PAK 6 (Homo sapiens) (UniProt Q9NQU5); details: at 1 µM;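 also: values are mean percent inhibition of PAK6 kinase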
[2] = system: Tyrosine-protein kinase ABL1 (Homo sapiens), P00519 [E255K]; details: at 0.1 µM
[3] = system: Tyrosine-protein kinase ABL1 (Homo sapiens), P00519 [E255K]; details: at 1 µM
[4] = system: Tyrosine-protein kinase ABL1 (Homo sapiens), P00519 [H396P]; details: at 0.1 µM
[5] = system: Tyrosine-protein kinase ABL1 (Homo sapiens), P00519 [H396P]; details: at 1 µM
[6] = system: Tyrosine-protein kinase ABL1 (Homo sapiens), P00519 [M351T]; details: at 0.1 µM
[7] = system: Tyrosine-protein kinase ABL1 (Homo sapiens), P00519 [M351T]; details: at 1 µM
[8] = system: Tyrosine-protein kinase ABL1 (Homo sapiens), P00519 [Q252H]; details: at 0.1 µM
[9] = system: Tyrosine-protein kinase ABL1 (Homo sapiens), P00519 [Q252H]; details: at 1 µM
[10] = system: Tyrosine-protein kinase ABL1 (Homo sapiens), P00519 [T315I]; details: at 0.1 µM
[11] = system: Tyrosine-protein kinase ABL1 (Homo sapiens), P00519 [T315I]; details: at 1 µM
[12] = system: Tyrosine-protein kinase ABL1 (Homo sapiens), P00519 [Y253F]; details: at 0.1 µM
[13] = system: Tyrosine-protein kinase ABL1 (Homo sapiens), P00519 [Y253F]; details: at 1 µM
[14] = target: Tyrosine-protein kinase ABL1 (Homo sapiens) (UniProt P00519); details: at 0.1 µM
[15] = target: Tyrosine-protein kinase ABL1 (Homo sapiens) (UniProt P00519); details: at 1 µM
[16] = target: ALK tyrosine kinase receptor (Homo sapiens) (UniProt Q9UM73); details: at 0.1 µM
[17] = target: ALK tyrosine kinase receptor (Homo sapiens) (UniProt Q9UM73); details: at 1 µM
[18] = target: Tyrosine-protein kinase ABL2 (Homo sapiens) (UniProt P42684); details: at 0.1 µM
[19] = target: Tyrosine-protein kinase ABL2 (Homo sapiens) (UniProt P42684); details: at 1 µM
[20] = target: Tyrosine-protein kinase receptor UFO (Homo sapiens) (UniProt P30530); details: at 0.1 µM;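 also: values are mean percent inhibition of AXL from the GSK PKIS screen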
Chain of Tyrosine-protein kinase receptor UFO (Homo sapiens) (P30530 whole entry): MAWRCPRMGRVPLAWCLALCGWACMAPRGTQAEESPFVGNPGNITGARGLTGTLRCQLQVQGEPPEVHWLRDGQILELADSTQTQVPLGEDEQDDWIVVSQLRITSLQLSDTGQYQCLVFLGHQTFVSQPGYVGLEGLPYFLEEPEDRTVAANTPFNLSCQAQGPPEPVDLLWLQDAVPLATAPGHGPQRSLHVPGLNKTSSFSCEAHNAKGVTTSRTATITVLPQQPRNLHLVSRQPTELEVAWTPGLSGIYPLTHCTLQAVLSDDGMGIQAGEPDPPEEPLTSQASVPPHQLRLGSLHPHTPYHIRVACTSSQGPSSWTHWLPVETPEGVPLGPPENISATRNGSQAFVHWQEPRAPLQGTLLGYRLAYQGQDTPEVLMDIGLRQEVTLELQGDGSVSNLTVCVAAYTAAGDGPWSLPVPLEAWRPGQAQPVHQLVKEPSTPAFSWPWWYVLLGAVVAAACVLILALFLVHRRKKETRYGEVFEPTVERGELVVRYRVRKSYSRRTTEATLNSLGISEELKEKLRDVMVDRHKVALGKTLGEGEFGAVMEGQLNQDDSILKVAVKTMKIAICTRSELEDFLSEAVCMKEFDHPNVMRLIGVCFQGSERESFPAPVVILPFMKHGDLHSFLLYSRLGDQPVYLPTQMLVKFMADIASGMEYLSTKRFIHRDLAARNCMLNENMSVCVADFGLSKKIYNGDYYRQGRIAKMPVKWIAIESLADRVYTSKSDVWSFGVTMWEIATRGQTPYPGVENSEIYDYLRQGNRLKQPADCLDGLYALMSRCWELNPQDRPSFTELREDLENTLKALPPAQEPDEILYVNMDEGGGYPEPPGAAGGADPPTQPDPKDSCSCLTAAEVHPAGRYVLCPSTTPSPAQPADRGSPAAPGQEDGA

Chain of Serine/threonine-protein kinase PAK 6 (Homo sapiens) (Q9NQU5 whole entry, looked up): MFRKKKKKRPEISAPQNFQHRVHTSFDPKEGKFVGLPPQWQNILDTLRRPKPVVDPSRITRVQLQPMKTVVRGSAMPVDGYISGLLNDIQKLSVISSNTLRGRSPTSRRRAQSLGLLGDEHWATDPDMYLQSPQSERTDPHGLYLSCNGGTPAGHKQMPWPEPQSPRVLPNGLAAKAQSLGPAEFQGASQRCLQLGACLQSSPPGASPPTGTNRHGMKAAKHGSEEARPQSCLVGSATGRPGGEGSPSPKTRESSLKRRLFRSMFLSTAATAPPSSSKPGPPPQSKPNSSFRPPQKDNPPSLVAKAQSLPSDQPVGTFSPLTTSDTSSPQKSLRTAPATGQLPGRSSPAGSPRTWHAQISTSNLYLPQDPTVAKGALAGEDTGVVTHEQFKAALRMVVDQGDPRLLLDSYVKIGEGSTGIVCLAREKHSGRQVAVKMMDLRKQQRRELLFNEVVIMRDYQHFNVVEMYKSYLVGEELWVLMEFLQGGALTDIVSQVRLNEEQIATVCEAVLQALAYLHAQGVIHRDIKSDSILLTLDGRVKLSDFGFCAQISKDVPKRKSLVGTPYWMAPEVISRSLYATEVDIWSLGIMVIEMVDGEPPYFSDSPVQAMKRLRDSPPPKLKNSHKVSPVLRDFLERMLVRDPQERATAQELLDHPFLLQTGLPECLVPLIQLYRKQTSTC
Chain of ALK tyrosine kinase receptor (Homo sapiens) (Q9UM73 19-1620 limits assumed): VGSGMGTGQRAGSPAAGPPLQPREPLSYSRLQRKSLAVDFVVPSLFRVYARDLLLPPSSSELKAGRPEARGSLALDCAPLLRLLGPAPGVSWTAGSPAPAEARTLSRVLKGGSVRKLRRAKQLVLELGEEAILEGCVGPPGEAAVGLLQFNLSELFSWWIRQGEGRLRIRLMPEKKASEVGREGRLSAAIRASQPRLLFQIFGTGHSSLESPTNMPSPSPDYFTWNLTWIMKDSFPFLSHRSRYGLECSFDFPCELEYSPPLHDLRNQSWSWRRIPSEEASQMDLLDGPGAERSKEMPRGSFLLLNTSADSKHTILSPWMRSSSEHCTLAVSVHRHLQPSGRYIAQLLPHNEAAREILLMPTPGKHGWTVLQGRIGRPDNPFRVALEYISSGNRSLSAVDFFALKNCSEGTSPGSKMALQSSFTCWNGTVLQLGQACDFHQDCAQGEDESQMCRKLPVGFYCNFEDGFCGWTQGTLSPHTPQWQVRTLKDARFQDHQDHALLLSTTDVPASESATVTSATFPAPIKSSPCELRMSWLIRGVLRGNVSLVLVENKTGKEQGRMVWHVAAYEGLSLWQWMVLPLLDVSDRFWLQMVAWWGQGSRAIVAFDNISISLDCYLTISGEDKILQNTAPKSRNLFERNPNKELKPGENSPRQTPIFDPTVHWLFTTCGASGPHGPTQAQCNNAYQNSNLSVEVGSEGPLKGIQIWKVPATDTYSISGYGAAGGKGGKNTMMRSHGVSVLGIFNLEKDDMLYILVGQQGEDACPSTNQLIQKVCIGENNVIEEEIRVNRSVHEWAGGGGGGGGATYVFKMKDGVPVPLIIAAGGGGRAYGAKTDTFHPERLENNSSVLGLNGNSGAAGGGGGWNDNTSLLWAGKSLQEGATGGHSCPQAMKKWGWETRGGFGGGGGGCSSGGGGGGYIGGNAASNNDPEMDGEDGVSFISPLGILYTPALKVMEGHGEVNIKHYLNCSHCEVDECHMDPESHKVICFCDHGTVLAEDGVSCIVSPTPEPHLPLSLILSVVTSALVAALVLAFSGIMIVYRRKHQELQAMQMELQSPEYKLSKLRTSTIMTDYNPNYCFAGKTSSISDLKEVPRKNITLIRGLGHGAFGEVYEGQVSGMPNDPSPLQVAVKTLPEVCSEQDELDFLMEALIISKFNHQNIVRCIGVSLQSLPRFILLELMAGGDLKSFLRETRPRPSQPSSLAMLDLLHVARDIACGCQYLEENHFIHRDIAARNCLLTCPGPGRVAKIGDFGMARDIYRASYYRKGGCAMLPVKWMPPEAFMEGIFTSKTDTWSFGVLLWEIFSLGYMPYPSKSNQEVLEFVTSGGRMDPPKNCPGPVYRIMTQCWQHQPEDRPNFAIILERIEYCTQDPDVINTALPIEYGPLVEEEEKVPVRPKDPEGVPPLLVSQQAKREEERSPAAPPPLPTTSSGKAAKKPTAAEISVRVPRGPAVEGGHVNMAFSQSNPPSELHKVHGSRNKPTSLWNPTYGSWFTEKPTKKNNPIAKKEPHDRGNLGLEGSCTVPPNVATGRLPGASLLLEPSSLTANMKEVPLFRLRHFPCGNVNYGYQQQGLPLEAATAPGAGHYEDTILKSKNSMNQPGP
Chain of Tyrosine-protein kinase ABL2 (Homo sapiens) (P42684 whole entry): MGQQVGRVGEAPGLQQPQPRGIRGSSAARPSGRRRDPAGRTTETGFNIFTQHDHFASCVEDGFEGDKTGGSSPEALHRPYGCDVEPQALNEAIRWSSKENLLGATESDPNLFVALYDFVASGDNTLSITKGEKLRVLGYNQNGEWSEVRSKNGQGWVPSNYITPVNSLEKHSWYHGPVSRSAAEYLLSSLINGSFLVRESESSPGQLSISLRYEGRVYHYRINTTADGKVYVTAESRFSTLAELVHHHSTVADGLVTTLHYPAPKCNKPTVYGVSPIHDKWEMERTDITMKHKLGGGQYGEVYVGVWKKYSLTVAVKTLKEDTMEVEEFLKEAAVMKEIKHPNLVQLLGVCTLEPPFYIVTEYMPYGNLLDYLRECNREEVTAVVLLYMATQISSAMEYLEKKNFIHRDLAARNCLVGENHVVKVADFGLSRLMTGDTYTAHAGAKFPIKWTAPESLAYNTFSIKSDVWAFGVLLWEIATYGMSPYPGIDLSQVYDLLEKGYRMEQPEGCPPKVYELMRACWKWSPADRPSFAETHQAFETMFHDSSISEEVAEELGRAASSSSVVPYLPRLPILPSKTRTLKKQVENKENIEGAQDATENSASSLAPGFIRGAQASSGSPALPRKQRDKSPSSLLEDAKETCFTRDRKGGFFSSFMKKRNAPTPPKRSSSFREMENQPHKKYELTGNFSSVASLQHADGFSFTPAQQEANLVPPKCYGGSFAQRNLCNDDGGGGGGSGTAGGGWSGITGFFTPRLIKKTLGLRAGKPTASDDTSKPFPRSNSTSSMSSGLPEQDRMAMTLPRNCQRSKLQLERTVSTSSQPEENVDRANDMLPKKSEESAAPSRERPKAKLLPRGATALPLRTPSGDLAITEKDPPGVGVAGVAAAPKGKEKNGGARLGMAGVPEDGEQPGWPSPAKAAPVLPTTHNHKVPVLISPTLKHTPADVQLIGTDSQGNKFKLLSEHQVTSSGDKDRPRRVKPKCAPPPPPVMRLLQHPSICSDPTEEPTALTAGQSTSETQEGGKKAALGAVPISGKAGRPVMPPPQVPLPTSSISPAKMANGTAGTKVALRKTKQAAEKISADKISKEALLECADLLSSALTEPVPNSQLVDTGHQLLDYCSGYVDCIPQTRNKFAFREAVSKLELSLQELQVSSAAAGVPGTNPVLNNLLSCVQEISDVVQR

SMILES: NS(=O)(=O)c1ccc(N/N=C2\C(=O)Nc3ccc4ncccc4c32)cc1
- inhibition [1]: 1.45%
- inhibition [2]: 7.3%
- inhibition [3]: 39.2%
- inhibition [4]: 8.88%
- inhibition [5]: 47.7%
- inhibition [6]: 9.67%
- inhibition [7]: 48.9%
- inhibition [8]: 13.3%
- inhibition [9]: 52.4%
- inhibition [10]: 8.91%
- inhibition [11]: 47.1%
- inhibition [12]: 11.6%
- inhibition [13]: 49.8%
- inhibition [14]: 9.91%
- inhibition [15]: 50.2%
- inhibition [16]: 3.06%
- inhibition [17]: 16.1%
- inhibition [18]: 4.85%
- inhibition [19]: 33.7%
- inhibition [20]: 0.46%

SMILES: COc1ccc2c(-c3ccnc(Nc4cccc(OC(F)(F)F)c4)n3)cnn2n1
- inhibition [1]: 6.82%
- inhibition [2]: 3.39%
- inhibition [3]: 4.4%
- inhibition [4]: 3.04%
- inhibition [5]: 15.7%
- inhibition [6]: 1.37%
- inhibition [7]: 11.9%
- inhibition [8]: 4.44%
- inhibition [9]: 9.67%
- inhibition [10]: 0.99%
- inhibition [11]: 6.33%
- inhibition [12]: 4.09%
- inhibition [13]: 8.45%
- inhibition [14]: 4.8%
- inhibition [15]: 17%
- inhibition [16]: 2.4%
- inhibition [17]: 5.73%
- inhibition [18]: 4.05%
- inhibition [19]: 19.1%
- inhibition [20]: -4.17%

SMILES: COc1ccc2[nH]c3c4[nH]c5ccc(OC)cc5c4c4c(c3c2c1)C(=O)NC4=O
- inhibition [1]: -0.34%
- inhibition [2]: 7.87%
- inhibition [3]: 36.1%
- inhibition [4]: 10.7%
- inhibition [5]: 45.3%
- inhibition [6]: 10.1%
- inhibition [7]: 47.7%
- inhibition [8]: 29.6%
- inhibition [9]: 72.5%
- inhibition [10]: 9.34%
- inhibition [11]: 33.7%
- inhibition [12]: 15.4%
- inhibition [13]: 52.3%
- inhibition [14]: 6.32%
- inhibition [15]: 34%
- inhibition [16]: 13.8%
- inhibition [17]: 58.3%
- inhibition [18]: 3.1%
- inhibition [19]: 12.1%
- inhibition [20]: 11%

SMILES: CNC(=O)c1cccc(C#Cc2cncnc2Nc2ccc(OCc3cccc(F)c3)c(Cl)c2)c1
- inhibition [1]: 0.68%
- inhibition [2]: 0.14%
- inhibition [3]: 0.64%
- inhibition [4]: 0.79%
- inhibition [5]: 1.44%
- inhibition [6]: 0.11%
- inhibition [7]: 2.15%
- inhibition [8]: 1.53%
- inhibition [9]: 2.58%
- inhibition [10]: 1.23%
- inhibition [11]: 2.43%
- inhibition [12]: 0.77%
- inhibition [13]: 3.36%
- inhibition [14]: 0.98%
- inhibition [15]: 5.91%
- inhibition [16]: 1.88%
- inhibition [17]: 3.83%
- inhibition [18]: 2.79%
- inhibition [19]: 4.76%
- inhibition [20]: -1.87%

SMILES: Clc1ccc(-c2nn3ncccc3c2-c2ccnc(Nc3ccccc3)n2)cc1
- inhibition [1]: 1.5%
- inhibition [2]: 2.58%
- inhibition [3]: 8.98%
- inhibition [4]: 4.63%
- inhibition [5]: 20.5%
- inhibition [6]: 10.4%
- inhibition [7]: 45.8%
- inhibition [8]: 5.9%
- inhibition [9]: 36.2%
- inhibition [10]: 6.6%
- inhibition [11]: 30.7%
- inhibition [12]: 7.15%
- inhibition [13]: 24.5%
- inhibition [14]: 3.9%
- inhibition [15]: 27.6%
- inhibition [16]: 2.8%
- inhibition [17]: 2.67%
- inhibition [18]: 3.8%
- inhibition [19]: 18.2%
- inhibition [20]: -0.26%

SMILES: CS(=O)(=O)CCNCc1ccc(-c2ccc3ncnc(Nc4ccc(OCc5ccccc5)c(C(F)(F)F)c4)c3c2)o1
- inhibition [1]: -6.97%
- inhibition [2]: 3.5%
- inhibition [3]: 2.71%
- inhibition [4]: 4.04%
- inhibition [5]: 4.48%
- inhibition [6]: 0.91%
- inhibition [7]: 0.91%
- inhibition [8]: 2.84%
- inhibition [9]: 2.08%
- inhibition [10]: 2.59%
- inhibition [11]: 2.46%
- inhibition [12]: 4.02%
- inhibition [13]: 3.49%
- inhibition [14]: 5.33%
- inhibition [15]: 5.35%
- inhibition [16]: 4.27%
- inhibition [17]: 4.07%
- inhibition [18]: 4.59%
- inhibition [19]: 4.76%
- inhibition [20]: -6%

SMILES: CN(C)CCOc1ccc(-c2nc(-c3ccncc3)c(-c3ccc4c(c3)CC/C4=N\O)[nH]2)cc1
- inhibition [1]: 9.98%
- inhibition [2]: 4.28%
- inhibition [3]: 17.5%
- inhibition [4]: 8.42%
- inhibition [5]: 34.1%
- inhibition [6]: 6.36%
- inhibition [7]: 30.4%
- inhibition [8]: 10.1%
- inhibition [9]: 45.1%
- inhibition [10]: 8.51%
- inhibition [11]: 41.9%
- inhibition [12]: 10.2%
- inhibition [13]: 40.1%
- inhibition [14]: 6.41%
- inhibition [15]: 40.7%
- inhibition [16]: 2.17%
- inhibition [17]: 8.67%
- inhibition [18]: 4.57%
- inhibition [19]: 19.4%
- inhibition [20]: -2.86%

SMILES: COc1cc(Nc2nccc(Nc3ccc4c(C)n[nH]c4c3)n2)cc(OC)c1OC
- inhibition [1]: -1.27%
- inhibition [2]: 18.5%
- inhibition [3]: 67.2%
- inhibition [4]: 30.1%
- inhibition [5]: 78.3%
- inhibition [6]: 28.9%
- inhibition [7]: 75.6%
- inhibition [8]: 24.5%
- inhibition [9]: 72.7%
- inhibition [10]: 1.65%
- inhibition [11]: 14.3%
- inhibition [12]: 37.6%
- inhibition [13]: 83.6%
- inhibition [14]: 20.3%
- inhibition [15]: 69.7%
- inhibition [16]: 5.55%
- inhibition [17]: 39.3%
- inhibition [18]: 18.4%
- inhibition [19]: 69.9%
- inhibition [20]: 0.91%

SMILES: COc1cccc(-c2c[nH]c3c(N/N=C/c4ccncc4)ncnc23)c1
- inhibition [1]: -1.79%
- inhibition [2]: 65%
- inhibition [3]: 91.1%
- inhibition [4]: 76.2%
- inhibition [5]: 93.6%
- inhibition [6]: 76.5%
- inhibition [7]: 92.5%
- inhibition [8]: 79.8%
- inhibition [9]: 92.6%
- inhibition [10]: 11.8%
- inhibition [11]: 57.7%
- inhibition [12]: 73%
- inhibition [13]: 93.2%
- inhibition [14]: 57.6%
- inhibition [15]: 81.7%
- inhibition [16]: 0.85%
- inhibition [17]: 1.19%
- inhibition [18]: 41.8%
- inhibition [19]: 78.6%
- inhibition [20]: -2.43%

SMILES: Fc1ccc(-c2nn3ccccc3c2-c2ccncc2)cc1
- inhibition [1]: -2%
- inhibition [2]: 1.77%
- inhibition [3]: 2.14%
- inhibition [4]: 1.59%
- inhibition [5]: 4.98%
- inhibition [6]: -1.48%
- inhibition [7]: 8.75%
- inhibition [8]: 0.48%
- inhibition [9]: 6.96%
- inhibition [10]: 0.16%
- inhibition [11]: 4.09%
- inhibition [12]: 1.97%
- inhibition [13]: 4.11%
- inhibition [14]: 1.42%
- inhibition [15]: 9.29%
- inhibition [16]: 0.44%
- inhibition [17]: 1.88%
- inhibition [18]: 3.94%
- inhibition [19]: 7.98%
- inhibition [20]: -2.22%

SMILES: Fc1ccc(-c2cc(-c3c[nH]nc3-c3ccccn3)ccn2)cc1
- inhibition [1]: -4.06%
- inhibition [2]: 3.42%
- inhibition [3]: 14.4%
- inhibition [4]: 7.22%
- inhibition [5]: 29.8%
- inhibition [6]: 4.15%
- inhibition [7]: 28.3%
- inhibition [8]: 5.44%
- inhibition [9]: 16%
- inhibition [10]: 3.13%
- inhibition [11]: 5.68%
- inhibition [12]: 5.63%
- inhibition [13]: 17.4%
- inhibition [14]: 4.06%
- inhibition [15]: 30.4%
- inhibition [16]: 4.07%
- inhibition [17]: 5.67%
- inhibition [18]: 2.48%
- inhibition [19]: 7.82%
- inhibition [20]: -7.67%

SMILES: CC(C)(CO)CNC(=O)c1ccc2c(c1)/C(=N/Nc1ccc(S(N)(=O)=O)cc1)C(=O)N2
- inhibition [1]: 1.5%
- inhibition [2]: -0.35%
- inhibition [3]: 9%
- inhibition [4]: -2.04%
- inhibition [5]: 9.98%
- inhibition [6]: -0.43%
- inhibition [7]: 9.9%
- inhibition [8]: -0.04%
- inhibition [9]: 9.08%
- inhibition [10]: -2%
- inhibition [11]: 8.62%
- inhibition [12]: -0.6%
- inhibition [13]: 12.8%
- inhibition [14]: -2.29%
- inhibition [15]: 10.7%
- inhibition [16]: -0.91%
- inhibition [17]: -1.23%
- inhibition [18]: -1.16%
- inhibition [19]: 3.31%
- inhibition [20]: 1.56%

SMILES: CC(=O)NCc1cccc(C#Cc2cncnc2Nc2ccc(OCc3cccc(F)c3)c(Cl)c2)c1
- inhibition [1]: -2.72%
- inhibition [2]: -0.06%
- inhibition [3]: 1.65%
- inhibition [4]: 2.49%
- inhibition [5]: -0.68%
- inhibition [6]: 1.1%
- inhibition [7]: -0.38%
- inhibition [8]: 2.02%
- inhibition [9]: -0.7%
- inhibition [10]: 2%
- inhibition [11]: 1.56%
- inhibition [12]: 1.3%
- inhibition [13]: 2.58%
- inhibition [14]: -0.31%
- inhibition [15]: 2.82%
- inhibition [16]: -0.48%
- inhibition [17]: 0.2%
- inhibition [18]: -0.67%
- inhibition [19]: -0.87%
- inhibition [20]: -0.21%
